The record followed here is PubChem BioAssay.

The test in a line: small-molecule microarray binders of probe aEGFR, primary screen, biochemical, biotinylated probe, 635/667 nm fluorescence (AID 1097).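 Further: probe is a biotinylated anti-EGFR antibody binding compounds printed on slides; score combines fluorescence near 667 nm and signal to noise of each spot.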 The conditions noted are these: higher = more signal.
Regarding `C[C@@]1([C@@H](NC(=O)c2ccccc2)c2ccc(-c3ccccc3)cc2)C[C@H]1C1CCCCC1`, the composite z-score stood at 0.247.
To `C=CCC(OC(C)=O)[C@@H]1[C@@H](N(Cc2ccc(-c3cccc(C(F)(F)F)c3)o2)C(=O)Cc2ccc(F)cc2)c2cc(OCCCO)ccc2N1C(=O)Cc1ccc(OC)cc1` (some centres undefined) belongs -0.195; to `COC(=O)c1c(CC[C@@H](CO)NC(=O)N[C@@H](C)Cn2cc(C3(O)CCCCC3)nn2)oc(C(C)=O)c1C(=O)OC`, 0.173.
To `C=CCC(OC(C)=O)[C@@H]1[C@@H](N(Cc2ccc(-c3cccc(C(F)(F)F)c3)o2)C(=O)c2ccc(-c3ccccc3)cc2)c2cc(OCCCO)ccc2N1C(=O)c1ccc(-c2ccccc2)cc1` (some centres undefined) belongs -0.15.
For `COCCOC(=O)N1C(=O)[C@@]2(c3cc(C#Cc4ccc(OC)cc4)ccc31)[C@H](C(N)=O)[C@H]1C(=O)O[C@H](c3ccccc3)[C@H](c3ccccc3)N1[C@@H]2c1ccccc1OCCO` the value was 0.245; for `CCN(CC)c1ccc(N2CC=CC34O[C@@H]5/C=C\CCCOC(=O)C5[C@H]3C(=O)N(CCO)[C@@H]4C2=O)cc1` (some centres undefined), -0.286; for `CC(C)N1C(=O)[C@@]2(Cc3ccccc31)c1ccccc1C(=O)N(C1CCCCC1)[C@H]2c1ccc(CO)cc1`, 0.0117.
The compound `CN(C)C(=O)[C@]1(Cc2ccccc2CN=[N+]=[N-])N=C(c2ccc(OCCCO)cc2)O[C@@H]1c1ccccc1CN=[N+]=[N-]` yielded a composite z-score of 0.0816.
For `O=C1c2ccccc2[C@](Cc2ccccc2I)(C(=O)NC2CC2)[C@H](c2ccc(CO)cc2)N1Cc1ccccc1` the value was -0.0681; for `COCCOC(=O)N1C(=O)[C@@]2(c3cc(C#CC4(O)CCCCCC4)ccc31)[C@H](c1ccc(O)cc1)N1[C@H](c3ccccc3)[C@H](c3ccccc3)OC(=O)[C@H]1[C@@H]2C(=O)Nc1nc2ccccc2s1`, 0.292; for `C=CCOC(=O)[C@H]1[C@@H]2C(=O)O[C@@H](c3ccccc3)[C@@H](c3ccccc3)N2[C@@H](c2ccc(OCCOC(=O)[C@@H]3C[C@@H]4C(=O)N5CCC[C@H]5C(=O)N4[C@@H]3c3cccc(OCCO)c3)cc2)[C@]12C(=O)Nc1ccccc12`, 0.0617.
To `C#CCN(CC=C(C)C)[C@H](CO)c1ccccc1` belongs -0.0814.
`C=C[C@H](COC(C)=O)N(C(=O)OC(C)(C)C)S(=O)(=O)c1ccc(Br)cc1`: the composite z-score was 0.545.
For `COc1ccc(C(O)C2C=CC3C(=O)N(c4ccccc4)C(=O)C3N2Nc2ccccc2F)cc1OCc1ccccc1` (centres undefined) the value was 0.308; for `CCOC(=O)C1=CCC(c2ccc(C)cc2)N(S(=O)(=O)c2ccc(C)cc2)C1` (centres undefined), -0.121.
For `COCC(=C=CC[C@H](O)c1ccccc1OCCO)C[C@H](O)c1cc(Cl)cc(Cl)c1O` the value was -0.0703.
`COCCOC(=O)N1C(=O)[C@@]2(c3cc(C#CC4=CCCCC4)ccc31)[C@H](C(=O)Nc1nc3ccccc3s1)[C@H]1C(=O)O[C@H](c3ccccc3)[C@H](c3ccccc3)N1[C@@H]2c1ccccc1OCCO` showed a composite z-score of 0.411.
To `CC(C)C[C@@H]1NC(=O)[C@H]2C[C@@H](C(=O)NCCCCCCN)[C@@H](c3ccc(O)cc3)N2C1=O` belongs 0.125.
In turn, `COCCCNC(=O)[C@@]1(Cc2ccccc2)N=C(c2ccc(OCCCO)cc2)O[C@H]1c1ccccc1` had a composite z-score of 0.265.
To `CN(C)C(=O)[C@]1(Cc2ccccc2N=[N+]=[N-])N=C(c2ccc(OCCCO)cc2)O[C@@H]1c1ccccc1` belongs -0.0512; to `CN1C(=O)C2C=CC(C(O)c3ccccc3)N(Nc3ccccc3)C2C1=O` (centres undefined), -0.0828.
The compound `CCOC(=O)C[C@H]1[C@H](OC(=O)Cc2ccc3c(c2)OCO3)[C@@H](NC(=O)c2ccc(-c3ccccc3)cc2)c2cc(OCCCO)ccc2N1C(=O)Cc1ccc(OC)cc1` yielded a composite z-score of 0.0881.
For `O=C1c2ccccc2[C@](Cc2ccccc2I)(C(=O)NC2CC2)[C@H](c2ccc(CO)cc2)N1C1CCCCC1` the value was -0.36; for `C=CCOC(=O)[C@@H]1[C@H]2C(=O)O[C@H](c3ccccc3)[C@H](c3ccccc3)N2[C@H](c2ccc(OCCOC(=O)[C@@H]3C[C@@H]4C(=O)N5CCC[C@H]5C(=O)N4[C@@H]3c3ccc(O)cc3)cc2)[C@@]12C(=O)Nc1ccc(I)cc12`, -0.242.
